Data as given in PubChem BioAssay (EPA / NIEHS).
Several values for one entry are separate records, joined by “and”; a condition that tells them apart may be missing. Identical values can stand only once. Results filed as inconclusive are left out. Activity calls are given as the source filed them. How the source made its calls: active means hit-call score of the fitted dose curve at least 0.9, where 1 is the maximum; inconclusive means response in the unintended direction; inactive means score below 0.9.

Experiments:
[1] = ATG_XTT_Cytotoxicity: Cytotoxicity Assessment in the Attagene TRANS-FACTORIAL HepG2 Assay (AID 2283584)
Summary of the method: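 XTT readout of cell number in transfected HepG2 cells, 24 h post-dosing; DMSO serves as negative control and baseline, with activity taken as loss of viability signal.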

[2] = TOX21_p53_BLA_p2_viability: Viability Assessment in the Tox21 HCT-116 p53 Agonism Beta-lactamase Assay, Phase 2 (AID 2283591);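 further: compound exposure lasted 16 h at 37 °C; actives lower the ATP signal meaning cytotoxicity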
Summary of the method: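 HCT116 p53-bla cells, 4000/well, dosed after 5 h plating (217-fold dilution of DMSO stocks) and incubated 16 h at 37C. Viability taken as cellular ATP by CellTiter-Glo luminescence after 30 min RT; signal loss marks cytotoxicity.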

[3] = target: Cellular tumor antigen p53 (Homo sapiens) (UniProt P04637); assay: TOX21_p53_BLA_p2_ratio: Tox21 HCT-116 p53 Agonism Beta-lactamase Assay, Ratio, Phase 2 (AID 2283592)
Summary of the method: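 In this cell-based reporter format, HCT116 cells were dosed with chemicals delivered from DMSO by 217-fold dilution and incubated 16 h at 37C. Emission at 460 and 530 nm after 2 h CCF4-AM loading provided the ratio, fitted upward versus DMSO.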

[4] = TOX21_p53_BLA_p3_viability: Viability Assessment in the Tox21 HCT-116 p53 Agonism Beta-lactamase Assay, Phase 3 (AID 2283593);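 further: cells exposed to compound for 16 h before reading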
Summary of the method: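 HCT116 cells, 4000/well, dosed 5 h after plating by pin transfer (217-fold dilution from DMSO stock) and incubated 16 h at 37C, 5% CO2. Viability read as ATP luminescence with CellTiter-Glo after 30 min at room temperature.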

[5] = TOX21_p53_BLA_p4_viability: Viability Assessment in the Tox21 HCT-116 p53 Agonism Beta-lactamase Assay, Phase 4 (AID 2283597);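 further: hits lower the luminescence signal meaning cytotoxicity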
Summary of the method: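 We seeded HCT116 p53 reporter cells at 4000/well and waited 5 h. We then added compounds in DMSO at a 217-fold dilution and incubated for 16 h. Viability was read as CellTiter-Glo luminescence after 30 min at RT.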

[6] = target: Cellular tumor antigen p53 (Homo sapiens) (UniProt P04637); assay: TOX21_p53_BLA_p5_ratio: Tox21 HCT-116 p53 Agonism Beta-lactamase Assay, Ratio, Phase 5 (AID 2283599)
Summary of the method: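 HCT-116 p53-bla cells (4000/well) plated 5 h, dosed with compound (217-fold DMSO dilution) for 16 h at 37 C; CCF4-AM substrate 2 h at room temperature. Activity is the 460/530 nm emission ratio (405 nm excitation), fitted in gain-of-signal direction versus DMSO.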

[7] = TOX21_p53_BLA_p5_viability: Viability Assessment in the Tox21 HCT-116 p53 Agonism Beta-lactamase Assay, Phase 5 (AID 2283600)
Summary of the method: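 Compounds, pinned from DMSO at 217-fold dilution, were left on the cells for 16 h. The viability endpoint was ATP content measured by CellTiter-Glo luminescence, where falling signal reflects cytotoxicity.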

[8] = target: Cellular tumor antigen p53 (Homo sapiens) (UniProt P04637); assay: TOX21_p53_BLA_p4_ratio: Tox21 HCT-116 p53 Agonism Beta-lactamase Assay, Ratio, Phase 4 (AID 2283601)
Summary of the method: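 HCT-116 p53 beta-lactamase reporter cells (4000/well) preincubated 5 h, then compound (217-fold dilution of DMSO stock) for 16 h at 37C. CCF4-AM substrate added 2 h at room temperature; 460/530 nm emission ratio fitted upward versus DMSO.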

[9] = target: Cellular tumor antigen p53 (Homo sapiens) (UniProt P04637); assay: TOX21_p53_BLA_p3_ratio: Tox21 HCT-116 p53 Agonism Beta-lactamase Assay, Ratio, Phase 3 (AID 2283596)
Summary of the method: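 HCT116 p53-bla cells (4000/well) given compound in DMSO (217-fold dilution) after 5 h, incubated 16 h at 37C. CCF4-AM substrate 2 h at room temperature; 460/530 nm emission ratio, gain fitted against DMSO.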

[10] = Tanguay_ZF_120hpf_MORT_legacy: (Legacy) Oregon State University Tanguay Lab 120 Hour Post-fertilization zebrafish Assay for Mortality (AID 2283633)
Summary of the method: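 Brightfield scoring of embryo death (binary) at 24 and 120 hpf; static exposure 6–120 hpf, 28C, sealed and foil-covered. Pronase-dechorionated 5D wild-type larvae, single embryo per well. DMSO 0.64% v/v; trimethyltin chloride 5uM positive control.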

[11] = Tanguay_ZF_120hpf_YSE_legacy: (Legacy) Oregon State University Tanguay Lab 120 Hour Post-fertilization zebrafish Assay for Yolk Sac Edema (AID 2283634)
Summary of the method: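 Binary brightfield scoring of yolk sac edema at 120 hpf; DMSO baseline, gain-of-signal fitting. Dechorionated 5D larvae, one per well, static exposure 6–120 hpf, 28C, 0.64% DMSO. Dead embryos not scored.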

[12] = Tanguay_ZF_120hpf_AXIS_legacy: (Legacy) Oregon State University Tanguay Lab 120 Hour Post-fertilization zebrafish Assay for Body Axis Malformation (AID 2283635)
Summary of the method: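 Embryos: 5D wild-type, pronase-dechorionated 4 hpf; static exposure 6–120 hpf, 28C, sealed, dark, 1 embryo/well, 0.64% DMSO. 120 hpf axis malformation scored present/absent; dead embryos excluded. Analysed as gain of signal vs DMSO.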

[13] = Tanguay_ZF_120hpf_EYE_legacy: (Legacy) Oregon State University Tanguay Lab 120 Hour Post-fertilization zebrafish Assay for Eye Malformation (AID 2283636);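 further: binary presence or absence of eye malformation scored by brightfield in 120 hpf larvae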
Summary of the method: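 Dechorionated Tropical 5D zebrafish embryos, one per well from 6 hpf, static exposure to 120 hpf at 28C, 0.64% DMSO. Eye malformation scored present/absent by brightfield; dead embryos not scored.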

[14] = Tanguay_ZF_120hpf_JAW_legacy: (Legacy) Oregon State University Tanguay Lab 120 Hour Post-fertilization zebrafish Assay for Jaw Malformation (AID 2283638)
Summary of the method: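 Binary jaw-malformation calls at 120 hpf by brightfield imaging; DMSO (0.64% v/v) = baseline. Embryos: 5D wild-type, pronase-dechorionated, one per well from 6 hpf, static exposure, 28C, sealed, dark.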

[15] = Tanguay_ZF_120hpf_OTIC_legacy: (Legacy) Oregon State University Tanguay Lab 120 Hour Post-fertilization zebrafish Assay for Otic Vesicle Malformation (AID 2283639)
Summary of the method: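 Tropical 5D wild-type zebrafish embryos statically exposed in 0.64% DMSO at 28C until 120 hpf; 5uM trimethyltin chloride as positive control. Otic vesicle malformation scored present/absent by brightfield; dead embryos not scored; gain fitted versus DMSO.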

[16] = Tanguay_ZF_120hpf_PE_legacy: (Legacy) Oregon State University Tanguay Lab 120 Hour Post-fertilization zebrafish Assay for Pericardial Edema (AID 2283640)
Summary of the method: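 Static waterborne exposure, 5D wild-type embryos, 28C, to 120 hpf; final DMSO 0.64% (vol/vol). Binary PE call at 120 hpf by brightfield; fitted upward vs DMSO baseline. 5uM trimethyltin chloride as positive control.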

[17] = Tanguay_ZF_120hpf_BRAI_legacy: (Legacy) Oregon State University Tanguay Lab 120 Hour Post-fertilization zebrafish Assay for Brain Malformation (AID 2283641)
Summary of the method: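 Read-out: binary brain morphology call at 120 hpf (brightfield), fitted in gain-of-signal direction vs DMSO. Wild-type Tropical 5D embryos, static exposure, 28C, 0.64% DMSO final; 5uM trimethyltin chloride as positive control.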

[18] = Tanguay_ZF_120hpf_SOMI_legacy: (Legacy) Oregon State University Tanguay Lab 120 Hour Post-fertilization zebrafish Assay for Somite Malformation (AID 2283647)
Summary of the method: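 Binary brightfield scoring of somite defects at 120 hpf in 5D wild-type larvae; one dechorionated embryo per well, static exposure from 6 hpf, 28C, sealed and dark. Final DMSO 0.64%; trimethyltin chloride 5uM positive control.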

[19] = Tanguay_ZF_120hpf_PFIN_legacy: (Legacy) Oregon State University Tanguay Lab 120 Hour Post-fertilization zebrafish Assay for Pectoral Fin Malformation (AID 2283648);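 further: each larva judged yes or no for fin defect by brightfield with dead larvae skipped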
Summary of the method: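 Dechorionated Tropical 5D wild-type zebrafish embryos, one per well, statically exposed from 6 to 120 hpf at 28C with 0.64% DMSO final. Pectoral fin malformation scored present/absent by brightfield at 120 hpf; not scored in dead embryos.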

[20] = Tanguay_ZF_120hpf_SNOU_legacy: (Legacy) Oregon State University Tanguay Lab 120 Hour Post-fertilization zebrafish Assay for Snout Malformation (AID 2283637)
Summary of the method: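 Dechorionated tropical 5D wild-type zebrafish embryos exposed statically from 6 to 120 hpf at 28C, one per well, in 0.64% DMSO. Snout malformation scored as present/absent by brightfield at 120 hpf; dead embryos not scored.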

Measured: AC50

Chain of Cellular tumor antigen p53 (Homo sapiens) (P04637 whole entry, looked up): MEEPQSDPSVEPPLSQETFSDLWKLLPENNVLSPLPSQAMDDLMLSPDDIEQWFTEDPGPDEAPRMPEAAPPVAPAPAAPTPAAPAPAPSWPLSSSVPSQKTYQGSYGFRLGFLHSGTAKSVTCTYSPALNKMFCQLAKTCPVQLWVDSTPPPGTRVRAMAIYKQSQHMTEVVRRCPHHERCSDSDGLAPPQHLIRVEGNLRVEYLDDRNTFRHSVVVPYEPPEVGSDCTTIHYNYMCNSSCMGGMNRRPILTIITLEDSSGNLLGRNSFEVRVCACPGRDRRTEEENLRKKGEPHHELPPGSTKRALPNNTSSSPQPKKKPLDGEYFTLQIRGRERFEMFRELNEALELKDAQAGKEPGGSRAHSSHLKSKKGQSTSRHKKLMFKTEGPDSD

c1ccc(OCCOc2ccccc2)cc1
inactive: [1] | [2] | [3] | [4] | [5] | [6] | [7] | [8]

CC(=O)CC(=O)N(C)C
inactive: [1] | [2] | [3] | [9] | [5] | [6] | [8]

CCCCCCCCCCCCCCCCCC(=O)OCCCCCCCCCCCCCC(C)C
inactive: [1] | [2] | [3] | [5] | [6]

C=C1CC/C=C(\C)CC[C@@H]2[C@@H]1CC2(C)C
inactive: [1] | [2] | [3] | [4] | [6] | [8]

CC(C)OB(OC(C)C)OC(C)C
inactive: [1] | [2] | [3] | [9] | [7]

NC(=O)c1cnccn1
inactive: [1] | [2] | [3] | [4] | [9] | [6] | [8]

COc1ccc2[nH]cc(CCNC(C)=O)c2c1
inactive: [1] | [2] | [3] | [4] | [5] | [6] | [8]

CC(C)C(=O)OCC=Cc1ccccc1
inactive: [1] | [2] | [3] | [9] | [5] | [6] | [7] | [8]

CC12CCC(C1)C(C)(C)C2O (stereo not drawn)
inactive: [1] | [2] | [3] | [4] | [9] | [7] | [8]

C=C(C)C(N)=O
not listed: [5] | [20]
inactive: all other assays above

C#C[C@]1(O)CC[C@H]2[C@@H]3CCc4cc(O)ccc4[C@H]3CC[C@@]21C
active: [3] 9 µM and 6.58 µM and 7.36 µM | [9] 15.2 µM and 16.2 µM | [6] 11.7 µM and 13.9 µM and 7.67 µM | [8] 6.65 µM and 13.5 µM and 8.18 µM
not listed: [4] | [7] | [12]
inactive: all other assays above

NC(=O)NC(N)=O
inactive: [1] | [2] | [3] | [4] | [6] | [7] | [8]

CCOC(=O)CC1(C)OCC(C)O1 (stereo not drawn)
inactive: [1] | [2] | [3] | [4] | [6] | [7]
